# From PubChem
# In the library only some 12% were active in any assay of this set; here they are far more common.
# Pf growth 96h = Primary qHTS for delayed death inhibitors of the malarial parasite plastid, 96 hour incubation; P. falciparum luciferase reporter growth, 96 h; Potency, µM (highest dose often 28.7 µM), for the others: top-dose activity change, negative = inhibition, usual class: inhibitors; hit rate 6.9% among 320,000; AID 504834, 2011; note: % is set by controls: 0 for no effect and ±100 for the full control effect
#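 Two-generation exposure (96 h) targets delayed-death phenotype. Reporter parasites carrying integrated firefly luciferase, in red cells at 2% hematocrit and 0.05% parasitemia final, kept at 37 C, 5% CO2; luminescence loss indicates inhibition.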
# Pf growth 48h = Primary qHTS for delayed death inhibitors of the malarial parasite plastid, 48 hour incubation | P. falciparum luciferase growth in erythrocytes, 48 h | Potency, µM (top dose mostly 28.7 µM), for the others: top-dose activity change, negative = inhibition, hits mostly inhibitors | AID 504832, 2011 | hit rate 5.9% among 310,000; note: % is set by controls: 0 for no effect and ±100 for the full control effect
#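 Luciferase-expressing parasites in RBCs, 2% Hct / 0.1% parasitemia final; RPMI 1640 + 0.5% Albumax; 37 C, 5% CO2, one generation; luminescence read-out, lower signal = inhibition.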
# AmpC no deterg = qHTS Inhibitors of AmpC Beta-Lactamase (assay without detergent); P00811; AmpC nitrocefin hydrolysis, absorbance 480 nm, 0.0001% Triton; Potency, µM (doses to about 57.1 µM), without a hit: top-dose activity change, negative = inhibition, usual class: inhibitors; hit rate 0.52% among 330,000; AID 485341, 2010;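 note: plate controls were no compound for no effect and no enzyme for full effect; nearly all actives have a fitted effect of over 20% in size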
# Target sequence (P00811 whole entry, looked up): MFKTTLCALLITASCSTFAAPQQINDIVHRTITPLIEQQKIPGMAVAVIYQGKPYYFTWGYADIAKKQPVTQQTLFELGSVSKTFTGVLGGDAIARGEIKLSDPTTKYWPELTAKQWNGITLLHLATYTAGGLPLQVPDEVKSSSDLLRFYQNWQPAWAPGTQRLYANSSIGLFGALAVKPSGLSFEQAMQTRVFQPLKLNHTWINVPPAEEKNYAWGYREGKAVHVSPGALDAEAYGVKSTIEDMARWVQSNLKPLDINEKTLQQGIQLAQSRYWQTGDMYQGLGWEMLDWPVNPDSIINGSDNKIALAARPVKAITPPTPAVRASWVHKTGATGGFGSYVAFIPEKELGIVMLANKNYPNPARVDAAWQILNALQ
#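 AmpC (5.3 nM in the dispensed reagent) in 20 mM phosphate pH 7.0 with 0.01% (detergent screen) or 0.0001% Triton X-100 was preincubated with compounds for 15 min at room temperature. Nitrocefin was then added from an 800 uM solution, and hydrolysis was followed at 480 nm.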
# SARS PLP yeast = qHTS of Yeast-based Assay for SARS-CoV PLP; hit rate 0.19% among 330,000; Potency, µM (highest dose often 32.9 µM), for inactives: at the highest dose activity, positive = growth rescue, actives largely listed as activators; S. cerevisiae expressing SARS-CoV PLpro, growth rescue; calls by dose curve; note: 0% is about no effect; nearly all actives have a fitted effect of over 55% in size
# Sm TGR block = qHTS Assay for the Inhibitors of Schistosoma Mansoni Peroxiredoxins; hit rate 3% among 360,000; Schistosoma mansoni thioredoxin glutathione reductase (TGR), Q962Y6; purified TGR, DTNB reduction, TNB absorbance 405 nm; Potency, µM (highest dose often 114 µM), inactives show at the top dose activity change, negative = inhibition, actives largely listed as inhibitors; note: % is set by controls: 0 for no effect and ±100 for the full control effect; nearly all actives have a fitted effect of over 60% in size
#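 Kinetic colorimetric format: TGR-catalysed, NADPH-driven DTNB reduction monitored via TNB absorbance. Enzyme dispensed at 20 nM; compound exposure 15 min at room temperature before reaction start.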
# AmpC detergent = qHTS Inhibitors of AmpC Beta-Lactamase (assay with detergent) | P00811 | AmpC hydrolysis of nitrocefin, absorbance 480 nm, 0.01% Triton | Potency, µM (doses to about 114 µM), inactives show at the highest dose activity change, negative = inhibition, hits mostly inhibitors | hit rate 0.041% among 370,000;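 note: 0% = no-compound wells and -100% = no-enzyme wells; nearly all actives have a fitted effect of over 25% in size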
#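 20 mM phosphate pH 7.0 + 0.01% (detergent screen) or 0.0001% Triton X-100; 5.3 nM AmpC reagent; cpd preinc 15 min RT; nitrocefin (800 uM stock) to start; A480 q20 s × 4 min; Activity was normalised to no-enzyme and no-compound control wells.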
# Numbers without * were called inactive; u = inconclusive; x = not tested or not shown; [ ] = dose if it differs, or a comment. Unless noted, calls come from the whole dose curve; as a rule, active = well fitted curve in the direction sought with a large enough effect; inconclusive = small, poorly fitted or top-dose-only effect, or another doubt; inactive = no such curve, though single readings can be large; an effect the other way counts as inactive or inconclusive. Potency is the fitted concentration of half-maximal effect.
SMILES,Pf growth 96h,Pf growth 48h,AmpC no deterg,SARS PLP yeast,Sm TGR block,AmpC detergent
CCOC(=O)N1CCN(C2CC(=O)N(c3ccc(Oc4ccccc4)cc3)C2=O)CC1 (stereo not drawn),60%,x,163%,-47%,-22%,-10%
COc1ccc(-c2csc(NC3=NCCCCC3)n2)cc1,35%,43%,14%,5%,-9%,-3%
Cn1cccc1CNCCc1ccccc1F,2.6µM*,-5%,-14%,-9%,-30%,3%
COc1cccc(NC(=O)C2C3C=CC4(O3)C2C(=O)N(CCCN2CCCC(C)C2)C4C(=O)NC2CCCCC2C)c1 (stereo not drawn),10µM*,-17%,3%,-1%,-23%,-9%
N#C/C(=C\c1ccccc1Br)C(=O)NC1CC1,1.5µM*,-18%,-4%,1%,-21%,-4%
COC(=O)C1=C(c2cccc(OCc3ccccc3)c2)C[C@@H]2CC[C@H]1N2C(=O)NCCN1CCOCC1,5.2µM*,u,264%,-2%,3%,2%
COc1ccc(-c2nc(C#N)c(NC(C)c3ccccc3)o2)cc1OC (stereo not drawn),u,15µM*,32%,0%,-17%,0%
C[C@@H](NC(=O)c1nc[nH]c1C(=O)N[C@@H](Cc1ccccc1)C(=O)OCc1ccccc1)c1ccccc1,u,u,-17%,1%,8%,11%
CCOCCCNC(=O)C1CCCN(S(=O)(=O)c2cccc3nsnc23)C1 (stereo not drawn),8.3µM*,-9%,-1%,-11%,0%,9%
O=C(CSc1ccc(-c2ccco2)nn1)c1ccc(F)cc1,-9%,15%,-29%,-7%,20µM*,u
CSc1cccc(NC(=S)N2CCC(N(C)C3CCCCC3)CC2)c1,u,-7%,-8%,1%,45µM*,3%
O=C(C[N+]1(CC#Cc2ccccc2)CCOCC1)c1ccc(Cl)cc1,40%,u,-14%,-1%,u,13%
C/C(=N\NC(=O)c1nnn(-c2nonc2N)c1-c1ccc2c(c1)OCO2)c1ccc(C)cc1,13µM*,u,-28%,2%,6%,-4%
CCOc1ccc2nc(N/C(N)=N/C(=S)Nc3ccc(OC)cc3)nc(C)c2c1,u,4.1µM*,-31%,0%,0%,-6%
CC(C)C[C@H](NC(=O)c1[nH]cnc1C(=O)N[C@@H](Cc1ccccc1)C(=O)OC(C)(C)C)C(=O)OC(C)(C)C,u,9.3µM*,6%,0%,-8%,13%
O=C(NN1C(=O)/C(=C/c2cc([N+](=O)[O-])ccc2O)SC1=S)c1ccccc1O,3%,31%,-19%,-12%,35µM*,1%
CCN(C(=O)C1CCN(S(=O)(=O)c2c(C)noc2/C=C/c2ccc(C)cc2)CC1)c1cccc(C)c1,x,x,x,x,4%,26%
Cc1cccc(NC(=O)C(NS(=O)(=O)c2cccc3nsnc23)c2ccccc2)c1C (stereo not drawn),x,x,x,x,8%,0%
O=C(CNCCC1=CCCCC1)Nc1ccccc1N1CCCCC1,12%,13µM*,98%,-2%,5%,13%
O=C(NNC(=O)c1ccccc1[N+](=O)[O-])c1ccccc1[N+](=O)[O-],7.4µM*,10%,-17%,4%,0%,u
NNC(=O)c1c(O)c2cccc3c2n(c1=O)CCC3,2%,0%,-10%,-1%,32µM*,1%
Cc1ccccc1Cc1ccc(Cl)nn1,-10%,10µM*,-11%,-3%,-2%,u
c1ccc(NC(c2ccccc2)c2ccncc2)cc1 (stereo not drawn),80%,9.3µM*,-4%,0%,u,-13%
NC(=O)C1CN(C(=O)c2cccc(S(=O)(=O)N3CCc4ccccc43)c2)c2ccccc2O1 (stereo not drawn),u,8.3µM*,76%,-7%,-2%,4%
CSC[C@H](NC(=O)COc1cc2c(c3oc(=O)cc(C)c13)CCC(C)(C)O2)C(=O)O,-4%,1%,-11%,-1%,-2%,-12%
SMILES,Pf growth 96h,Pf growth 48h,AmpC no deterg,SARS PLP yeast,Sm TGR block,AmpC detergent
CCOc1ccc(/C=N/NC(=O)Cc2csc(Nc3cccc(C(F)(F)F)c3)n2)cc1,x,9.3µM*,-25%,-8%,23%,1%
Cc1ccc(NC(=O)c2cnn(-c3ccccc3)c2NC(=O)c2ccco2)cc1C,12µM*,63%,-41%,5%,9%,1%
COc1cccc(NC(=O)c2ccnc(N3CCC(C(=O)NCc4cc(OC)ccc4OC)CC3)c2)c1,u,u,85%,-4%,2%,3%
Cc1cc(=O)[nH]c(N/N=C/c2cccc([N+](=O)[O-])c2)n1,300%,26%,-4%,-4%,-20%,-10%
Cc1ccc(NC(=O)Cn2c(=O)n(Cc3nc(C)no3)c(=O)c3cc4c(cc32)OCO4)c(C)c1,x,x,x,x,2%,21%
COc1ccc(Cn2c(N)c(C#N)c3nc4ccccc4nc32)cc1OC,u,x,31%,3%,-24%,-11%
CC1(C)Cc2c(cnn2-c2ccccc2)C(=O)/C1=N\NC(=O)c1ccccc1O,x,u,-1%,-12%,-6%,u
O=[N+]([O-])c1cc(CN2CCN(c3ccccc3)CC2)c(O)c2ncccc12,-18%,u,-4%,1%,x,3%
CS(=O)(=O)c1cnc(-c2ccccc2)nc1Oc1ccc(F)cc1,u,13µM*,u,4%,-10%,2%
CCCCCn1c(N)c(C(=O)NCc2cccs2)c2nc3ccccc3nc21,u,2%,-11%,-3%,4%,-10%
COc1ccc(C)cc1NC(=O)CCS(=O)(=O)c1cc2c3c(c1)CCN3C(=O)CC2,x,x,x,x,-1%,1%
Cc1c2cnn(CC(=O)NCC(C)c3ccccc3)c(=O)c2c(C)n1Cc1cccc(Cl)c1 (stereo not drawn),x,x,x,x,-3%,7%
CCn1c(SCC(=O)N2CCN(c3ccccc3F)CC2)nnc1-c1ccoc1C,19%,0%,2%,-1%,-5%,1%
CN(C)CCCNC(=O)C[C@H]1C[C@H](C(=O)N2CCOCC2)[C@@]2(C)c3[nH]c4ccc(Cl)cc4c3CCN2C1=O,x,x,32%,1%,x,x
